compound: CN[C@@H]1C[C@H]2O[C@@](C)([C@@H]1OC)n1c3ccccc3c3c4c(c5c6ccccc6n2c5c31)C(=O)NC4 [staurosporine]; assay: log2 fold change of tryptic peptide abundance, ligand vs vehicle (limited proteolysis) (log2 ratio); higher = more trypsin-susceptible (destabilized); details: ligand concentration: 20 uM; sample: mouse liver crude lysate; replicate design: treated separately

Sequence of UniProt Q9CZW6 (Q9CZW6 whole entry): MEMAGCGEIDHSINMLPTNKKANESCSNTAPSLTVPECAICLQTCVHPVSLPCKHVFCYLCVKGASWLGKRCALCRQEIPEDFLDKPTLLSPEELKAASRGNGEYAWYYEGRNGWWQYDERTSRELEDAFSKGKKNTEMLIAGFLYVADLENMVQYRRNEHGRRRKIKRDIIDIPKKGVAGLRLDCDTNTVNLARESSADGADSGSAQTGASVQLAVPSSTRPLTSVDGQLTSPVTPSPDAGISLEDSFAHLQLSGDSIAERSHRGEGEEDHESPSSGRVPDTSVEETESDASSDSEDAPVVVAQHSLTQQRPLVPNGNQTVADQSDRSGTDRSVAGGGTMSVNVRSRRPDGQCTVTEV
Sequence of UniProt Q8VEB1 (Q8VEB1 whole entry): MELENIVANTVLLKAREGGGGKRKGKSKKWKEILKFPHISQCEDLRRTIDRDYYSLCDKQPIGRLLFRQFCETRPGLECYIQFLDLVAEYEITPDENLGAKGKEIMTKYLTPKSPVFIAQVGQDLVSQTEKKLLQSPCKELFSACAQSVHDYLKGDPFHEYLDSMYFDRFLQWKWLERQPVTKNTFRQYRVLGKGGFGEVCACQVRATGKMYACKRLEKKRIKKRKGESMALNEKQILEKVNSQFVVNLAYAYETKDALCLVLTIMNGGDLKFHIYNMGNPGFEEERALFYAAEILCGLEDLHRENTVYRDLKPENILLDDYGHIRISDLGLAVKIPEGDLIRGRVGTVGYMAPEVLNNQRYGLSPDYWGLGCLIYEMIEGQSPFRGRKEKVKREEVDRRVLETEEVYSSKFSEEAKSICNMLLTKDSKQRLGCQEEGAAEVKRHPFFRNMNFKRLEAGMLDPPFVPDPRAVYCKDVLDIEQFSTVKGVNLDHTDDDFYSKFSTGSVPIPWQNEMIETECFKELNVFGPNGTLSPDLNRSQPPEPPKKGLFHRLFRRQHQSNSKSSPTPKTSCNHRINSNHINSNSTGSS
Sequence of UniProt Q03147 (Q03147 whole entry): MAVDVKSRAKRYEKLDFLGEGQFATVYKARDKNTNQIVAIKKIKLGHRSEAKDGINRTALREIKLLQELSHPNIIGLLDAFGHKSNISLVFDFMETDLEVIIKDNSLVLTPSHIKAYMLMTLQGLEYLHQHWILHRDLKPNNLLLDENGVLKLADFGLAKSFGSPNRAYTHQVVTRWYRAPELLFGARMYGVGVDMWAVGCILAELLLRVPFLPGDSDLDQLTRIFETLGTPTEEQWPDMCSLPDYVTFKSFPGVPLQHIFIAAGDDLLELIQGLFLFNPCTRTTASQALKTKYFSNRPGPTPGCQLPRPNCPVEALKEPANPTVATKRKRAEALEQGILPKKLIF
Sequence of UniProt P11440 (P11440 whole entry, looked up): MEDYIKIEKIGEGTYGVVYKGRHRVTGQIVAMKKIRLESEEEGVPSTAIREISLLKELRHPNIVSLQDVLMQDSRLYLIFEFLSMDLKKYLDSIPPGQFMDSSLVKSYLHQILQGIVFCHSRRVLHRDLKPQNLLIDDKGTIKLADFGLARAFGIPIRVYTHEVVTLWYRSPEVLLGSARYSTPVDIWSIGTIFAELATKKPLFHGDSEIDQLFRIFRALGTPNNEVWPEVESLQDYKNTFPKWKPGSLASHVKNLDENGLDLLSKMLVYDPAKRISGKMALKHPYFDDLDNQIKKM
Sequence of UniProt P06728 (P06728 whole entry): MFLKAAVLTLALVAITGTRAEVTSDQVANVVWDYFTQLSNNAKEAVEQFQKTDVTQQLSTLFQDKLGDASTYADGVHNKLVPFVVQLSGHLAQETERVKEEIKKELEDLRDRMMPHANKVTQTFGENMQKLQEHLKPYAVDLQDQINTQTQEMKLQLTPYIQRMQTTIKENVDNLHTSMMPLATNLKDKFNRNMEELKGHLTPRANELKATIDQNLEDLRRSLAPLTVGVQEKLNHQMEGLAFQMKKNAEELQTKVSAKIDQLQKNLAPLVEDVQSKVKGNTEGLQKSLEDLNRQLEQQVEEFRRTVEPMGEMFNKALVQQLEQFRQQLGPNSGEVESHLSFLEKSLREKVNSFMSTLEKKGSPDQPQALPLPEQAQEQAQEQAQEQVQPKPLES
Sequence of UniProt Q64261 (Q64261 whole entry): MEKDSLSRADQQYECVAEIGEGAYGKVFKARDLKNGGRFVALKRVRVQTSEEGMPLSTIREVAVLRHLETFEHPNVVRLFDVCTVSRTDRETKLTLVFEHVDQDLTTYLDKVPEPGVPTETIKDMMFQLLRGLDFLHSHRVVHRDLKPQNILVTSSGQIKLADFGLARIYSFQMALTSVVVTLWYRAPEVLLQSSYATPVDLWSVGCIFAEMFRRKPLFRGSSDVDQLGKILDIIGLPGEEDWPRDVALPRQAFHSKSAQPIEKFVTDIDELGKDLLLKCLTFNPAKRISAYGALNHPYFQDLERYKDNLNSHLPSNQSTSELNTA
Sequence of UniProt Q64459 (Q64459 whole entry): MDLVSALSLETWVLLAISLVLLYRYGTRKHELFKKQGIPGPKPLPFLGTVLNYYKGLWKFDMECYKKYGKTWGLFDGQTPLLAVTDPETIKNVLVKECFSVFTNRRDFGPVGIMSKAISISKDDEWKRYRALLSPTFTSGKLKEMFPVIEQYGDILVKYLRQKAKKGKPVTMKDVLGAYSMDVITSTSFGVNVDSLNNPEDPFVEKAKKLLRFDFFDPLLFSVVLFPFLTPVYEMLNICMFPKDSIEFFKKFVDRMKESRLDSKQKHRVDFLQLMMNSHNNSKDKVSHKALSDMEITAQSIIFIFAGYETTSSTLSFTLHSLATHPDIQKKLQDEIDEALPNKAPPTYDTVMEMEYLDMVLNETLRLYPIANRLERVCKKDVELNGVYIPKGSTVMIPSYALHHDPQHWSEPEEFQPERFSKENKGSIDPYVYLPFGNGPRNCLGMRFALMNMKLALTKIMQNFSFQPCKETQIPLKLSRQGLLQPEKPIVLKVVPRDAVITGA
Sequence of UniProt Q9QZS5 (Q9QZS5 whole entry): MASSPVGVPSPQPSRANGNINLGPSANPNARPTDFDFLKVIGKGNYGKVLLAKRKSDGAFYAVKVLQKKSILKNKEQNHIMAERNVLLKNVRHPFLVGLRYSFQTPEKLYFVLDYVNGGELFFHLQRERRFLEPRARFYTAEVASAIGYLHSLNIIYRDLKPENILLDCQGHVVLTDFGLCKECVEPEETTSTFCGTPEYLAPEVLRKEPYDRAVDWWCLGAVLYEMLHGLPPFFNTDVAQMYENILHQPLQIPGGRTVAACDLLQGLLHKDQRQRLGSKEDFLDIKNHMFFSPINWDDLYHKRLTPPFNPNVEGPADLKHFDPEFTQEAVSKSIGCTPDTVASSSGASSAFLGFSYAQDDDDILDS
Sequence of UniProt Q91YH5 (Q91YH5 whole entry): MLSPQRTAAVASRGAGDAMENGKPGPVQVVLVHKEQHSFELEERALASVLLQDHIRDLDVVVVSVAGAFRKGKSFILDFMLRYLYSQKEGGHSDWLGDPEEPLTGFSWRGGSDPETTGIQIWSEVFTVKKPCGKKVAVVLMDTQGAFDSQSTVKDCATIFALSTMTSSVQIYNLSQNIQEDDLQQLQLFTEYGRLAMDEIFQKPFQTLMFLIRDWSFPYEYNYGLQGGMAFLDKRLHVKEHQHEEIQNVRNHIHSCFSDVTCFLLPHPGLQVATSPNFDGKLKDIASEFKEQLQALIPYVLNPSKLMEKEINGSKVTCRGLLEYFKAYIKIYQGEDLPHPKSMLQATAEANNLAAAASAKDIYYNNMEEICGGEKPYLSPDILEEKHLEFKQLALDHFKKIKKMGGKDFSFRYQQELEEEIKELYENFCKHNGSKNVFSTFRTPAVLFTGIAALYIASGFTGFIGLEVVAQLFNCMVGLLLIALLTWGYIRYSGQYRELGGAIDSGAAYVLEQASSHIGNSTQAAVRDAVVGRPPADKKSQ
Sequence of UniProt Q9DBG5 (Q9DBG5 whole entry): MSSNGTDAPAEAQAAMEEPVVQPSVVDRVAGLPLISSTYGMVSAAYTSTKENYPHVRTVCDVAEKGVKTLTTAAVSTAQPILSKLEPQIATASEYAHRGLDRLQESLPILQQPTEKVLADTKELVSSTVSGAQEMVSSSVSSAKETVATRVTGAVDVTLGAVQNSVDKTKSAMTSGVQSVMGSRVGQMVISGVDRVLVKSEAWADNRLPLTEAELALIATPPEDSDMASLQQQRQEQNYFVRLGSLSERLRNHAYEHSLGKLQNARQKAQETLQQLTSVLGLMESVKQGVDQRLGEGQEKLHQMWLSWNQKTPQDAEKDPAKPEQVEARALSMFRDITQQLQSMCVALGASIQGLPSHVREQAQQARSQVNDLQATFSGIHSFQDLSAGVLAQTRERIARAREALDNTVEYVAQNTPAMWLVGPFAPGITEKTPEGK
Sequence of UniProt Q91WL5 (Q91WL5 whole entry): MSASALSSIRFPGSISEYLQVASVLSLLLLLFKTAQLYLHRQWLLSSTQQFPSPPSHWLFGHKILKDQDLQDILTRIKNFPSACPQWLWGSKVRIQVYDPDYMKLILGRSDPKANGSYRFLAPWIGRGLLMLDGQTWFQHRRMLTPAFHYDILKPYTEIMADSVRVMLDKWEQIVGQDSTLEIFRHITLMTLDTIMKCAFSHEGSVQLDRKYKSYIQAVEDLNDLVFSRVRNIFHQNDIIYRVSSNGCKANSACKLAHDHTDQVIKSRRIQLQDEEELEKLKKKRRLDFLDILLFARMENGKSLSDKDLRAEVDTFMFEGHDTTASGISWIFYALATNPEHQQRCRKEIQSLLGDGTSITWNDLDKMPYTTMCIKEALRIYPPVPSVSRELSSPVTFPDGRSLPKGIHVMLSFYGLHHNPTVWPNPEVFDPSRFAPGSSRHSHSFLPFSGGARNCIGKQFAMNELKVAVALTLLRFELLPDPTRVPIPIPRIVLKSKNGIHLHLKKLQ
Sequence of UniProt P56395 (P56395 whole entry): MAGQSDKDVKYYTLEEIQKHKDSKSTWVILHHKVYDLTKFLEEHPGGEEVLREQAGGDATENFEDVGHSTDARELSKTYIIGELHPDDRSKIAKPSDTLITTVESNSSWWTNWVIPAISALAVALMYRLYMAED

Target | log2 fold change
UniProt E9Q3L2 (peptide sequence: ACLSALSEVK, peptide start residue: 1763) | -0.812
UniProt Q6ZQ89 (peptide sequence: FIHQECLVQWLK, peptide start residue: 34) | 0.572
UniProt P13516 (peptide sequence: TVPLHLEEDIRPEMK, peptide start residue: 33) | 0.245
UniProt Q64459 (peptide sequence: ALLSPTFTSGK, peptide start residue: 131) | -0.273
UniProt P14246 (peptide sequence: HVLGVPLDDR, peptide start residue: 44) | 0.702
UniProt P30561 (peptide sequence: HKLDFTPIGCDAK, peptide start residue: 285) | -1.1
UniProt Q9CZW6 (peptide sequence: GASWLGKR, peptide start residue: 64) | -0.952
UniProt P11440 (peptide sequence: IGEGTYGVVYK, peptide start residue: 10) | -2.03
UniProt Q03147 (peptide sequence: DKNTNQIVAIKK, peptide start residue: 31) | -2.43
UniProt Q99JP0 (peptide sequence: NVNTGELAAIK, peptide start residue: 35) | -1.82
UniProt P56395 (peptide sequence: YYTLEEIQK, peptide start residue: 11) | 0.367
UniProt Q8VEB1 (peptide sequence: DLKPENILLDDYGHIR, peptide start residue: 311) | -0.743
UniProt Q8CC86 (peptide sequence: VCLYLGLEEQEPHPGER, peptide start residue: 253) | -0.575
UniProt Q64261 (peptide sequence: ISAYGALNHPYFQDLER, peptide start residue: 289) | 0.478
UniProt P19253 (peptide sequence: LAHEVGWK, peptide start residue: 141) | 0.254
UniProt Q9JI11 (peptide sequence: ATATQLLQHPFVK, peptide start residue: 270) | -3.07
UniProt Q9D2C7 (peptide sequence: MNIFDRK, peptide start residue: 1) | 0.348
UniProt Q91YH5 (peptide sequence: ALASVLLQDHIR, peptide start residue: 45) | 0.309
UniProt Q9QZS5 (peptide sequence: TVAACDLLQGLLHKDQR, peptide start residue: 258) | -2.7
UniProt Q68FL6 (peptide sequence: GIGVFGDMAK, peptide start residue: 601) | 0.564
UniProt Q91WL5 (peptide sequence: GLLMLDGQTWFQHR, peptide start residue: 128) | 0.409
UniProt P02088 (peptide sequence: DFTPAAQAAFQK, peptide start residue: 122) | 0.285
UniProt Q6ZWQ0 (peptide sequence: INDRWQHLFDVIGSR, peptide start residue: 5986) | 0.927
UniProt Q9DBG5 (peptide sequence: VGQMVISGVDR, peptide start residue: 185) | 0.534
UniProt P06728 (peptide sequence: LQLTPYIQR, peptide start residue: 155) | 0.346

Reference: the supplement of paper PMC12819154, “High-throughput peptide-centric local stability assay extends protein–ligand identification to membrane proteins, tissues and bacteria” (Nature Structural & Molecular Biology, 2025)
